Laboratory results reported in the supplement of paper PMC11732987, “Enantioselective OTUD7B fragment discovery through chemoproteomics screening and high-throughput optimisation” (Communications Chemistry, 2025).

Assays:
Assay in all cases: log2 ratio of Biotin-Ahx-Ub-VS probe labelling (fragment/DMSO); higher = less target engagement (more negative = stronger competition), active = hit call of the paper (q ≤ 0.05, log2 ratio ≤ -1)
Conditions in all cases: compound concentration: 200 uM; treatment time: 3 h
USP34 = USP34 (UniProt Q70CQ2)
Sequence of USP34 (Q70CQ2 whole entry, the tested form may be a part): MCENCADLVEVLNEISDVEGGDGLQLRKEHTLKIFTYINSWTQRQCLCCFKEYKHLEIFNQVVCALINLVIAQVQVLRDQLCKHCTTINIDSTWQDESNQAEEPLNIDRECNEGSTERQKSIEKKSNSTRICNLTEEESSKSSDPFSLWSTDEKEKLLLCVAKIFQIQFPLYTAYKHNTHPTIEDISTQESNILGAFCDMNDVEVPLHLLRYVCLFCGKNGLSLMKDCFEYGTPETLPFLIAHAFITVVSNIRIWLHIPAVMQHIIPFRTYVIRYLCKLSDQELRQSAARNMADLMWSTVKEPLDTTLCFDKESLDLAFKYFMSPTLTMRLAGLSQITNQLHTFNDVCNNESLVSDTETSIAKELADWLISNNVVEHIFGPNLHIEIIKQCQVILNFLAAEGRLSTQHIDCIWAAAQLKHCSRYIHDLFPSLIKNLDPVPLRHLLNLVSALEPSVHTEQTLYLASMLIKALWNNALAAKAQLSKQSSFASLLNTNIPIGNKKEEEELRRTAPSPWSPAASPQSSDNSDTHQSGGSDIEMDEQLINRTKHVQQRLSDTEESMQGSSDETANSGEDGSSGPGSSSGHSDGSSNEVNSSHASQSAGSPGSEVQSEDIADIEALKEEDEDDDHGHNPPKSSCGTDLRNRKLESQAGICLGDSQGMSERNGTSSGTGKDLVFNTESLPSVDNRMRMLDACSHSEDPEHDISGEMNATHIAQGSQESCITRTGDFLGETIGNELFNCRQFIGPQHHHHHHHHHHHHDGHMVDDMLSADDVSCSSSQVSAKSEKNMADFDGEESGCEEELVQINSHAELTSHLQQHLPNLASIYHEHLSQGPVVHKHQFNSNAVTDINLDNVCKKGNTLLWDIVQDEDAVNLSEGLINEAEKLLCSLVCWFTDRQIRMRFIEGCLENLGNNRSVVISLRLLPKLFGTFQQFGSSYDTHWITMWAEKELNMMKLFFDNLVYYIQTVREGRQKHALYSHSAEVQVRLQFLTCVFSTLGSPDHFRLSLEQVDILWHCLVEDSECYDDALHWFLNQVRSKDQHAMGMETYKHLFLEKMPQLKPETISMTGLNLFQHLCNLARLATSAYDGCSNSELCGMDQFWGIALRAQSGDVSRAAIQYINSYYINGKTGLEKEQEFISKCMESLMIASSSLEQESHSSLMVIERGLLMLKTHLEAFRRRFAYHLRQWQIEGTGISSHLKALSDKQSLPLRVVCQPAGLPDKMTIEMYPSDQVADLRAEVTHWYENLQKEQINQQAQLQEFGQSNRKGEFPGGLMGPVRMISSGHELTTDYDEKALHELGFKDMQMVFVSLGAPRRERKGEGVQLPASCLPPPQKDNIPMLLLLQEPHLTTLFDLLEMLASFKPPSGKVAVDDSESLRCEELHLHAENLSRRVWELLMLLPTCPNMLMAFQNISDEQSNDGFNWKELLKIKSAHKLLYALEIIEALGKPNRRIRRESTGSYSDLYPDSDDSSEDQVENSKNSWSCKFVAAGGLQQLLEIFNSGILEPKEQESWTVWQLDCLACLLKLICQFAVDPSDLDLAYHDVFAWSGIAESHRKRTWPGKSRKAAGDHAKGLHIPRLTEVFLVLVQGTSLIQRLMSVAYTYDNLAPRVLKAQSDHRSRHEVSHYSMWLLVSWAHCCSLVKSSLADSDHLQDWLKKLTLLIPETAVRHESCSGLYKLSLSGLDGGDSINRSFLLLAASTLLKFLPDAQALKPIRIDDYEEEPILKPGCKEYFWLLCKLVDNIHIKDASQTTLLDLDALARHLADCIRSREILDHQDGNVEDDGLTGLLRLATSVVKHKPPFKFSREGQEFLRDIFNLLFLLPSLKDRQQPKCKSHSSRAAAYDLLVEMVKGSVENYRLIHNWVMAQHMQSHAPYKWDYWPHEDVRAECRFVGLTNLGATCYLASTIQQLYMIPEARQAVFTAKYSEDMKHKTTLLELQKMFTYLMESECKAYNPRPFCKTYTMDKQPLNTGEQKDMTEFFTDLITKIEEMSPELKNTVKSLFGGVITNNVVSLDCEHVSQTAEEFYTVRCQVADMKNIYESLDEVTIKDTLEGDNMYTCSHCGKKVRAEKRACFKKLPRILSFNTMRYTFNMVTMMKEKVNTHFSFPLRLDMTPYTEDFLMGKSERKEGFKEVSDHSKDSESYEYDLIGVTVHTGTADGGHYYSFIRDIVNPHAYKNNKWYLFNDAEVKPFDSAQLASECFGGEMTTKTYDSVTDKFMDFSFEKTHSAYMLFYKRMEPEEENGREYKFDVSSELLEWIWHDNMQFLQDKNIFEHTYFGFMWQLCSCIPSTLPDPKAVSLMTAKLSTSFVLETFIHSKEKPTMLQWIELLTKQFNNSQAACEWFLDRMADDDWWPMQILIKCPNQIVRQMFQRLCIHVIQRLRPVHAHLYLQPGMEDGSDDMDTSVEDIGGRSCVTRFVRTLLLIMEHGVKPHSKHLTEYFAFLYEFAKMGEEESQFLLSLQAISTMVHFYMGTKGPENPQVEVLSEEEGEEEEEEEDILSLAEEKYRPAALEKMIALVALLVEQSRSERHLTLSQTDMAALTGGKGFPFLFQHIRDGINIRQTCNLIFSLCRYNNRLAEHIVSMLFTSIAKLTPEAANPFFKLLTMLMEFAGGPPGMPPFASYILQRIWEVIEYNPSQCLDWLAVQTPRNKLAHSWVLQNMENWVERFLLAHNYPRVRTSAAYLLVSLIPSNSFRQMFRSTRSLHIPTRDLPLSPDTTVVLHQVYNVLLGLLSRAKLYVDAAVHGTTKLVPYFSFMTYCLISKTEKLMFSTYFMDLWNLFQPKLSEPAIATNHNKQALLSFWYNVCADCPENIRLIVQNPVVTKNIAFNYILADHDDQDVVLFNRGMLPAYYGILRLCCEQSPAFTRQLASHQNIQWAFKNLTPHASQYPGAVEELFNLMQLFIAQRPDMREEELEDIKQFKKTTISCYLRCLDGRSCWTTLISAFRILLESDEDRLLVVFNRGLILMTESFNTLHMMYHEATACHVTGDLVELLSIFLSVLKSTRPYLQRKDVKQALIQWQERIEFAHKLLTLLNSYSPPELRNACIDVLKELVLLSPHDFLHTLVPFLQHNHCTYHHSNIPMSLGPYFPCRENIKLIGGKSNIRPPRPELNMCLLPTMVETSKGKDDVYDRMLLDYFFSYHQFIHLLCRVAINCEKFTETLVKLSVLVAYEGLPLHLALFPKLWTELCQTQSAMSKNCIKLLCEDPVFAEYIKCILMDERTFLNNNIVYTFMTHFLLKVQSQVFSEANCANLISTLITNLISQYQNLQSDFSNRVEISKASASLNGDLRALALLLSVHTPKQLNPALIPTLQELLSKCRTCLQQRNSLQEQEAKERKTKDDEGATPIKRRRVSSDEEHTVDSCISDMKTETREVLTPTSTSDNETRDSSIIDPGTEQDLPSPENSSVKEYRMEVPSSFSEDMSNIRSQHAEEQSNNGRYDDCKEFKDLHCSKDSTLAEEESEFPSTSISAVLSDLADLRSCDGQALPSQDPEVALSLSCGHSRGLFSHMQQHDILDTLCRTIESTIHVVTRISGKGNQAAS
Procedure, shortened: (§1)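 Using Biotin-Ahx-Ub-VS at 0.5 µM final for 1 h, DUBs were labelled in HEK293T lysate (495 µg per sample) that had first been treated in triplicate with fragment at 200 µM or vehicle for 3 h. NeutrAvidin enrichment, LysC and trypsin digestion and diaPASEF LC-MS/MS followed. Spectronaut label-free quantities were global-median-normalised. Values are average log2 fragment/vehicle ratios by unpaired t-test, using proteins with ≥2 unique peptides.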

USP36 = biological target: T1, USP36 (UniProt Q9P275)
T1 sequence (whole entry): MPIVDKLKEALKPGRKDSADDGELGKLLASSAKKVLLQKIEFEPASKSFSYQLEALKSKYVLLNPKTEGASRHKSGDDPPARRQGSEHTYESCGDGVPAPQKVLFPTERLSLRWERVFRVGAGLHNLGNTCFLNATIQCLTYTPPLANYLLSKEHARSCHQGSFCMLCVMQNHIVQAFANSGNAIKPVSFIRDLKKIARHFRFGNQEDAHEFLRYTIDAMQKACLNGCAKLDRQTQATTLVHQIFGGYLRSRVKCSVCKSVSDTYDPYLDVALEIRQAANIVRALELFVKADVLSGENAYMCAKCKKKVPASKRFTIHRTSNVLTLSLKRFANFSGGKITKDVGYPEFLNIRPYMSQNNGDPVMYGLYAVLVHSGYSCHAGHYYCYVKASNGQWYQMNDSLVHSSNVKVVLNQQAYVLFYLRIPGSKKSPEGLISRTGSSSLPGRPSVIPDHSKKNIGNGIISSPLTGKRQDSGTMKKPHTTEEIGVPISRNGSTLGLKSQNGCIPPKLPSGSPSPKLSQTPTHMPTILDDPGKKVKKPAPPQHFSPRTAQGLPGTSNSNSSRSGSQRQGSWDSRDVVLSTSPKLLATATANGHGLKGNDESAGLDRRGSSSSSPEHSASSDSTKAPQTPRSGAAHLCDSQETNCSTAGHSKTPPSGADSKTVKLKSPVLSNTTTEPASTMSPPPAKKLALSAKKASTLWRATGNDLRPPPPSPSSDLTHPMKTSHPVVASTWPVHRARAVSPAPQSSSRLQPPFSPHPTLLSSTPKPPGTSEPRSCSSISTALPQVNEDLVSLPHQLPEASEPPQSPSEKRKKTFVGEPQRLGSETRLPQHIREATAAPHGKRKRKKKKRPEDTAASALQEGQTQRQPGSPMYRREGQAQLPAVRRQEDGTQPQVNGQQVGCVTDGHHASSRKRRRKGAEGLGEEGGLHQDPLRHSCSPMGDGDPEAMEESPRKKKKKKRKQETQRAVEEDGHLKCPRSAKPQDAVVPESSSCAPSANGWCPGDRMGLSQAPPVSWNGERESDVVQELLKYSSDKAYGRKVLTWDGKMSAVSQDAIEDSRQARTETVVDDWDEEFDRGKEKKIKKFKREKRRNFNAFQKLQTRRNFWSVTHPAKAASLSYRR
Procedure, shortened: as §1

USP38 = biological target: T2, USP38 (UniProt Q8NB14)
T2 sequence (whole entry): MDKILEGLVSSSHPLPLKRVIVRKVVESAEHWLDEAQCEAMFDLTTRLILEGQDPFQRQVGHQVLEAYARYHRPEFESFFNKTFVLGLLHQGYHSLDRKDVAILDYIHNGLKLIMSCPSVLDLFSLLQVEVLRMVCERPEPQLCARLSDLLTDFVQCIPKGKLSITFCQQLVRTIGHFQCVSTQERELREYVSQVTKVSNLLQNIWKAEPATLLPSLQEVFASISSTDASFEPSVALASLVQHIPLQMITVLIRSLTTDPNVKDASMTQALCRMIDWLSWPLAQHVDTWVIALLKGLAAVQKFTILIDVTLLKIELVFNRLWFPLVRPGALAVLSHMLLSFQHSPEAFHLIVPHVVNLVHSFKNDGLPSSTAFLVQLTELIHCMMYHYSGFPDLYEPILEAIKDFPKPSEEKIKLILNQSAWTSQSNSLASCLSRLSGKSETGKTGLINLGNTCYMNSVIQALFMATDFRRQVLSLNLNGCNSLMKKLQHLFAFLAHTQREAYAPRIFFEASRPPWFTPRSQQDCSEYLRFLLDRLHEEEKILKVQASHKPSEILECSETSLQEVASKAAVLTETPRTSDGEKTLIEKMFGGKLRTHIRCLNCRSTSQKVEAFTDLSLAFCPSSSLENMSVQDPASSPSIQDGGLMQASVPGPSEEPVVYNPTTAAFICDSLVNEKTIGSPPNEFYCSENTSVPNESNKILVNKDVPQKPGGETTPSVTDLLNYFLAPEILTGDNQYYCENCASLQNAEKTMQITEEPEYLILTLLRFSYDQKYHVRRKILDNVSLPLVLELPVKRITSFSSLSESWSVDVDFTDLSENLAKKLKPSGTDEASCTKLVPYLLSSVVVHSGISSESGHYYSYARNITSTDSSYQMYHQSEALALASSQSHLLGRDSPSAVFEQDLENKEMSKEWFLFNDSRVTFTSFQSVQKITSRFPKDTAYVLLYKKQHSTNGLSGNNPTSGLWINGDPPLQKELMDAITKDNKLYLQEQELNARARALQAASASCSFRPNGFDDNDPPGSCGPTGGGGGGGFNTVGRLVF
Procedure, shortened: as §1

USP39 = biological target: T3, USP39 (UniProt Q53GS9)
T3 sequence (whole entry): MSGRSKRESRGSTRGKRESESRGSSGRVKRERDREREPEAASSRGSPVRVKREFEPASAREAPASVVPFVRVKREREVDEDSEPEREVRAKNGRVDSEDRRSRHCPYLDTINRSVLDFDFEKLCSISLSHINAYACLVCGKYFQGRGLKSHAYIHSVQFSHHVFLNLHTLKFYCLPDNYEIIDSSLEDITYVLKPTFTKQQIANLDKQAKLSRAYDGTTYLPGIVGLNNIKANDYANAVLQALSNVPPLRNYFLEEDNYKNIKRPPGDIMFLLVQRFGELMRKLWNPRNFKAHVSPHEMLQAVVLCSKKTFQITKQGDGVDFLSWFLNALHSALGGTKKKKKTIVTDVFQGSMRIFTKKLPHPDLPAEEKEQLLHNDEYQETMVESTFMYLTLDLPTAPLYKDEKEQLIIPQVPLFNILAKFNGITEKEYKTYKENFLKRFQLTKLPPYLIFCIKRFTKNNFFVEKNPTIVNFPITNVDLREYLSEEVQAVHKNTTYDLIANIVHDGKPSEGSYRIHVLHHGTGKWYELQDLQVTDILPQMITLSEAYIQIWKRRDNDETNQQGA
Procedure, shortened: as §1

USP4 = biological target: T4, USP4 (UniProt Q13107)
T4 sequence (whole entry): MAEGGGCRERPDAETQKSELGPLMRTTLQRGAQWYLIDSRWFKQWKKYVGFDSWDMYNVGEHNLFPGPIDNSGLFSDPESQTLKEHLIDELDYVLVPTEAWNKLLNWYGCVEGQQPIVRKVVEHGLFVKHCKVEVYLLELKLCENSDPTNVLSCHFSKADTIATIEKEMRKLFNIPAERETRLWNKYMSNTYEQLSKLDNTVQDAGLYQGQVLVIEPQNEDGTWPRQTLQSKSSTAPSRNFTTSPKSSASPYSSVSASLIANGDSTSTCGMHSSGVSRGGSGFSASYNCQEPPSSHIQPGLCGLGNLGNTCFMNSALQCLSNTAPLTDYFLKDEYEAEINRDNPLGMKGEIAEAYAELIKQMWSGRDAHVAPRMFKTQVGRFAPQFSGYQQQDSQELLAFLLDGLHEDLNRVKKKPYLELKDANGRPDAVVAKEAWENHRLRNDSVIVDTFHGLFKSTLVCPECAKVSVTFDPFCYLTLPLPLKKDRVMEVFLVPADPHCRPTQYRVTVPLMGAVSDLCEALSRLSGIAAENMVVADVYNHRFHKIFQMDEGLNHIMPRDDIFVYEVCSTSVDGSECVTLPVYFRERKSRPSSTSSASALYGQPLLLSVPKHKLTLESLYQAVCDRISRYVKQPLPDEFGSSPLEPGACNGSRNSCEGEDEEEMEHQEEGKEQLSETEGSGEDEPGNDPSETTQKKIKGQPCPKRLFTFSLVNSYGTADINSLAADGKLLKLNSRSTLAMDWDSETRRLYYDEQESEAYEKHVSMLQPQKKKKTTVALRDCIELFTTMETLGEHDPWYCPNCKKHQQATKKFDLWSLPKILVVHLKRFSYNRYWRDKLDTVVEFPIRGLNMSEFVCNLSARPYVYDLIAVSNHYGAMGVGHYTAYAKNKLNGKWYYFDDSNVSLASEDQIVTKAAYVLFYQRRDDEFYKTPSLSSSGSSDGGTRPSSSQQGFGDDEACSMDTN
Procedure, shortened: as §1

Measured: log2 ratio of Biotin-Ahx-Ub-VS probe labelling

O=C(CCl)N1CCC(=C(F)CO)C1
inactive: USP34 0.0842 | USP36 -0.125 | USP38 0.0909 | USP39 0.212 | USP4 0.218
